The subject of the first test is EPHB3. The following applies: concentration: 1 μM, replicates: in singlicate; n = 1.
Turning to `COc1cc(Nc2nccc(N3CCC(NC(=O)Nc4cc(C)ccc4C)C3)n2)cc(OC)c1OC` (stereo not drawn) [GSK1379762], the “%Inh” value is reported as 16%. For `COC(=O)c1c(-c2ccccc2)c2cc(OC)ccc2c(=O)n1Cc1ccccc1`, the “%Inh” value was 35%. The same measure, in the same setting: the result for `Cc1c(Cn2ccn3c(=O)cc(N4CCOCC4)nc23)cccc1C(F)(F)F` [GSK2289044] reads 5%; that for `Cl.Oc1ccc(-c2nc(-c3ccccc3)[nH]c2-c2ccncc2)cc1` [SB-428218], 25%. On to `CC1=C(C(=O)Nc2cc3cn[nH]c3cc2F)C(c2ccc(C(F)(F)F)cc2)CC(=O)N1` (stereo not drawn) [GSK429286], for which the “%Inh” value came out at 21%.

Consider `CCCc1ccc(S(=O)(=O)NC2CCN(c3ccnc(Nc4ccc(F)cc4)n3)C2)cc1` (stereo not drawn) [GSK1379715], for which the “%Inh” value was determined as 15%. As to `Cc1ccc(NC(=O)Nc2cccc(Cl)c2)cc1-c1ccc(C(=O)Nc2ccncc2)cc1` [GSK1398468], the “%Inh” value was determined as 4%. On to `O=S(=O)(c1ccc(-c2ccnc3[nH]ccc23)cc1)N1CCCC1` [GSK846226], for which the “%Inh” value worked out at 14%. In the case of `Cn1ccc2ncnc(Oc3ccc(NC(=O)Nc4ccccc4)cc3)c21`, the “%Inh” value is recorded as 22%. With `CCn1c(-c2ccccn2)nc2cnccc21` [SB-736398], the “%Inh” value turned out to be 12%. On the same count and under the same terms, as for `CC(=O)Nc1nc2cnc(Nc3cc(NC(=O)c4cccc(CCC#N)c4)ccc3C)nc2s1`, the figure is 14%; as for `Cc1cccc(-c2nc(C)cc(Nc3ccncc3)n2)n1` [GSK257997], 5%; as for `CS(=O)(=O)c1ccc(-c2c(-c3ncn[nH]3)sc(N3CCOCC3)c2C#N)cc1`, 36%.

Turning to `O=C(O)COc1ncnc2cc(-c3ccc4[nH]ncc4c3)sc12`, the “%Inh” value is recorded as 0%. Turning to `Cc1c(O)cccc1Nc1ccnc2ccc(C(F)(F)F)cc12.Cl` [GW466413], the “%Inh” value is 54%. As to `O=C(Nc1ccc2c(c1)OCO2)NC1CCN(c2ccnc(Nc3ccc(F)cc3)n2)C1` (stereo not drawn) [GSK1379724], the “%Inh” value is recorded as 16%. With `Cl.c1ccc(-c2n[nH]cc2-c2ccnc(-c3ccc(CN4CCOCC4)cc3)c2)nc1` [GW776245], the “%Inh” value was 13%. On the same count and under the same terms, the result for `Cc1ccc(NC(=O)Nc2cc(C(C)(C)C)nn2-c2ccccc2)cc1` [GSK1014915] reads 20%.

The test system of the next test is EPHB4. As to conditions: concentration: 1 μM, replicates: in singlicate; n = 1.
Consider `Cc1cccc(-c2nc(Nc3cccc(C(N)=O)c3)c3ccccc3n2)n1` [GW876019], for which the “%Inh” value amounted to 50%. Still for that read-out and setting: as for `CC(C)(C)c1ccc(C(=O)Nc2cn3cc(-c4cccnc4)ccc3n2)cc1`, the figure is 16%; as for `Clc1cc(Cl)cc(Nc2ccnc(Nc3cc(Cl)cc(Cl)c3)n2)c1` [GSK175726], 28%; as for `COc1ccc(CNC(=O)NC2CCN(c3ccnc(Nc4cc(OC)c(OC)c(OC)c4)n3)C2)cc1` (stereo not drawn) [GSK1379748], 0%. The same measure, in the same setting: as for `Fc1cccc(COc2nnc(-c3ccc4c(c3)CCO4)o2)c1`, the figure is 16%. Same read-out and setting: the result for `CN1C(=O)C(Nc2ccc(Cl)c(C(=O)O)c2)=C(c2ccc(Cl)cc2)C1=O` [SB-404290] reads 0%; that for `Cn1cncc1-c1ccc2ncnc(Nc3ccc(OCc4ccccc4)cc3)c2c1` [GW320571], 8%; that for `Nc1ncnc2[nH]c(-c3ccccc3)nc12` [AH5015], 19%. For `Cc1nnc(-c2ccc3occ(-c4ccc(S(C)=O)cc4)c3c2)[nH]1` (stereo not drawn), the “%Inh” value is 16%. On to `Fc1cc(Cl)ccc1Nc1ccnc2cc(I)ccc12` [GW551191], for which the “%Inh” value is 15%.

Consider `CC(C)(C)c1ccc(C(=O)Nc2cn3cc(Cl)ccc3n2)cc1`, for which the “%Inh” value is 0%. `C[C@@H]1CCCCN1c1cc(-c2ccc3c(N)n[nH]c3c2)nc(N)n1` [GSK2258759]: the “%Inh” value is reported as 15%. Still for that read-out and setting: the result for `Cc1cccc(-c2nc(Nc3ccc4[nH]ncc4c3)c3ccccc3n2)n1` [GW857175] reads 0%.

Take `Cc1cccc(-c2cc(Nc3ccncc3)c3ccccc3n2)n1` [GSK223675]: the “%Inh” value came to 0%.

Regarding `COc1cc2nccc(Nc3ccc(NC(=O)c4ccc(C)cc4)c(O)c3)c2cc1OC.Cl` [GW440132], the “%Inh” value came to 10%. On the same count and under the same terms, the result for `COc1cc(Nc2nccc(N3CCC(NC(=O)Nc4cc(C)ccc4C)C3)n2)cc(OC)c1OC` (stereo not drawn) [GSK1379762] reads 4%. Still for that read-out and setting: the result for `COC(=O)c1c(-c2ccccc2)c2cc(OC)ccc2c(=O)n1Cc1ccccc1` reads 27%; that for `Cc1c(Cn2ccn3c(=O)cc(N4CCOCC4)nc23)cccc1C(F)(F)F` [GSK2289044], 9%; that for `Cl.Oc1ccc(-c2nc(-c3ccccc3)[nH]c2-c2ccncc2)cc1` [SB-428218], 45%. Same read-out and setting: as for `CC1=C(C(=O)Nc2cc3cn[nH]c3cc2F)C(c2ccc(C(F)(F)F)cc2)CC(=O)N1` (stereo not drawn) [GSK429286], the figure is 10%. Turning to `CCCc1ccc(S(=O)(=O)NC2CCN(c3ccnc(Nc4ccc(F)cc4)n3)C2)cc1` (stereo not drawn) [GSK1379715], the “%Inh” value was determined as 15%.

For the compound `Cc1ccc(NC(=O)Nc2cccc(Cl)c2)cc1-c1ccc(C(=O)Nc2ccncc2)cc1` [GSK1398468], the “%Inh” value was found to be 19%. Still for that read-out and setting: the result for `O=S(=O)(c1ccc(-c2ccnc3[nH]ccc23)cc1)N1CCCC1` [GSK846226] reads 4%; that for `Cn1ccc2ncnc(Oc3ccc(NC(=O)Nc4ccccc4)cc3)c21`, 6%. With `CCn1c(-c2ccccn2)nc2cnccc21` [SB-736398], the “%Inh” value was found to be 35%. For `CC(=O)Nc1nc2cnc(Nc3cc(NC(=O)c4cccc(CCC#N)c4)ccc3C)nc2s1`, the “%Inh” value is 19%. On the same count and under the same terms, as for `Cc1cccc(-c2nc(C)cc(Nc3ccncc3)n2)n1` [GSK257997], the figure is 5%; as for `CS(=O)(=O)c1ccc(-c2c(-c3ncn[nH]3)sc(N3CCOCC3)c2C#N)cc1`, 42%. With `O=C(O)COc1ncnc2cc(-c3ccc4[nH]ncc4c3)sc12`, the “%Inh” value is 7%. On to `Cc1c(O)cccc1Nc1ccnc2ccc(C(F)(F)F)cc12.Cl` [GW466413], for which the “%Inh” value is given as 20%. Still for that read-out and setting: as for `O=C(Nc1ccc2c(c1)OCO2)NC1CCN(c2ccnc(Nc3ccc(F)cc3)n2)C1` (stereo not drawn) [GSK1379724], the figure is 11%; as for `Cl.c1ccc(-c2n[nH]cc2-c2ccnc(-c3ccc(CN4CCOCC4)cc3)c2)nc1` [GW776245], 17%; as for `Cc1ccc(NC(=O)Nc2cc(C(C)(C)C)nn2-c2ccccc2)cc1` [GSK1014915], 12%.

For the origin of these results see article PMC5540273 (PLoS ONE, 2017).
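Further: KINOMEscan kinase panel screen.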
